{"source": "the supplement of paper PMC8728848", "assay_in_all_cases": "glycan array binding signal (z-score within array); higher = stronger binding", "conditions_in_all_cases": "glycan notation: IUPAC condensed, linker removed; mutation: D22R", "key": {"[1]": {"molecular_target": "GalNAc4S6S(b1-4)GlcNAc", "in_short": "(§1)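 Glycan array data came from 3228 arrays in the Consortium for Functional Glycomics database, and only arrays with an available protein sequence were kept. Glycan names were put into IUPAC-condensed notation, and columns mapping to the same glycan were averaged. The binding signal is a within-array Z-score, averaged across arrays of one protein sequence run at different concentrations or buffers and across linkers. A negative Z-score can be read as non-binding.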"}, "[2]": {"molecular_target": "GlcA(b1-6)Gal", "in_short": "as §1"}, "[3]": {"molecular_target": "GlcNAc(a1-4)Gal(b1-4)GlcNAc(b1-3)Gal(b1-4)GlcNAc(b1-3)Gal(b1-4)GlcNAc", "in_short": "as §1"}, "[4]": {"molecular_target": "GlcNAc(b1-3)Fuc", "in_short": "as §1"}, "[5]": {"molecular_target": "GlcNAc(b1-3)Gal", "in_short": "as §1"}, "[6]": {"molecular_target": "GlcNAc(b1-3)Gal(b1-4)GlcNAc(b1-2)[GlcNAc(b1-3)Gal(b1-4)GlcNAc(b1-6)]Man(a1-6)[GlcNAc(b1-3)Gal(b1-4)GlcNAc(b1-2)Man(a1-3)]Man(b1-4)GlcNAc(b1-4)GlcNAc", "in_short": "as §1"}, "[7]": {"molecular_target": "GlcNAc(b1-3)Gal(b1-4)GlcNAc(b1-3)Gal(b1-4)GlcNAc(b1-3)Gal(b1-4)GlcNAc(b1-3)Gal(b1-4)GlcNAc(b1-2)[GlcNAc(b1-3)Gal(b1-4)GlcNAc(b1-3)Gal(b1-4)GlcNAc(b1-3)Gal(b1-4)GlcNAc(b1-3)Gal(b1-4)GlcNAc(b1-6)]Man(a1-6)[GlcNAc(b1-3)Gal(b1-4)GlcNAc(b1-3)Gal(b1-4)GlcNAc(b1-3)Gal(b1-4)GlcNAc(b1-3)Gal(b1-4)GlcNAc(b1-2)Man(a1-3)]Man(b1-4)GlcNAc(b1-4)[Fuc(a1-6)]GlcNAc", "in_short": "as §1"}, "[8]": {"molecular_target": "GlcNAc(b1-3)Gal(b1-4)GlcNAc(b1-6)[GlcNAc(b1-3)]Gal(b1-4)GlcNAc", "in_short": "as §1"}, "[9]": {"molecular_target": "GlcNAc(b1-3)GalNAc", "in_short": "as §1"}, "[10]": {"molecular_target": "GlcNAc(b1-4)[GlcNAc(b1-6)]GalNAc", "in_short": "as §1"}, "[11]": {"molecular_target": "GlcNAc(b1-6)Gal(b1-4)GlcNAc", "in_short": "as §1"}, "[12]": {"molecular_target": "Neu5Ac(a2-3)Gal(b1-3)GlcNAc(b1-2)Man(a1-3)[GlcNAc(b1-4)][Neu5Ac(a2-3)Gal(b1-3)GlcNAc(b1-2)Man(a1-6)]Man(b1-4)GlcNAc(b1-4)GlcNAc", "in_short": "as §1"}, "[13]": {"molecular_target": "Neu5Ac(a2-3)Gal(b1-3)[Neu5Ac(a2-6)]GlcNAc(b1-3)[Fuc(a1-3)[Gal(b1-4)]GlcNAc(b1-6)]Gal(b1-4)Glc", "in_short": "as §1"}, "[14]": {"molecular_target": "Neu5Ac(a2-3)Gal(b1-3)]Neu5Ac(a2-3)Gal(b1-4)]GlcNAc", "in_short": "as §1"}, "[15]": {"molecular_target": "Neu5Ac(a2-3)Gal(b1-4)GlcNAc(b1-2)[Neu5Ac(a2-3)Gal(b1-4)GlcNAc(b1-4)]Man(a1-3)[GlcNAc(b1-4)][Neu5Ac(a2-3)Gal(b1-4)GlcNAc(b1-4)Man(a1-6)]Man(b1-4)GlcNAc(b1-4)GlcNAc", "in_short": "as §1"}, "[16]": {"molecular_target": "Neu5Ac(a2-3)Gal(b1-4)GlcNAc(b1-3)Gal(b1-4)[Fuc(a1-3)]GlcNAc", "in_short": "as §1"}, "[17]": {"molecular_target": "Neu5Ac(a2-3)Gal(b1-4)[Fuc(a1-3)]GlcNAc(b1-3)Gal(b1-4)[Fuc(a1-3)]GlcNAc(b1-3)Gal(b1-4)[Fuc(a1-3)]GlcNAc", "in_short": "as §1"}, "[18]": {"molecular_target": "Neu5Ac(a2-6)Gal(b1-4)GlcNAc(b1-2)Man", "in_short": "as §1"}, "[19]": {"molecular_target": "Neu5Ac(a2-6)Gal(b1-4)GlcNAc(b1-3)Gal(b1-3)GlcNAc", "in_short": "as §1"}, "[20]": {"molecular_target": "Neu5Ac(a2-6)Gal(b1-4)GlcNAc(b1-3)Gal(b1-4)GlcNAc(b1-3)Gal(b1-4)GlcNAc(b1-2)Man(a1-3)[Neu5Ac(a2-6)Gal(b1-4)GlcNAc(b1-3)Gal(b1-4)GlcNAc(b1-3)Gal(b1-4)GlcNAc(b1-2)Man(a1-6)]GalNAc", "in_short": "as §1"}, "[21]": {"molecular_target": "Neu5Ac(a2-6)Gal(b1-4)GlcNAc(b1-3)Gal(b1-4)GlcNAc(b1-3)[Neu5Ac(a2-6)Gal(b1-4)GlcNAc(b1-3)Gal(b1-4)GlcNAc(b1-6)]GalNAc", "in_short": "as §1"}, "[22]": {"molecular_target": "Neu5Ac(a2-6)Gal(b1-4)GlcNAc(b1-3)GalNAc", "in_short": "as §1"}, "[23]": {"molecular_target": "Neu5Ac(a2-6)Gal(b1-4)GlcNAc(b1-6)[Gal(b1-3)]GalNAc", "in_short": "as §1"}, "[24]": {"molecular_target": "Neu5Ac(a2-6)GalNAc", "in_short": "as §1"}, "[25]": {"molecular_target": "Neu5Ac(a2-8)Neu5Ac(a2-8)Neu5Ac(a2-3)[GalNAc(b1-4)]Gal(b1-4)Glc", "in_short": "as §1"}, "[26]": {"molecular_target": "Neu5Ac(b2-6)Gal(b1-4)GlcNAc", "in_short": "as §1"}}, "note": "Only a selection was taken, and the strongest signals are over-represented in it overall."}
{"binder": "MpL2 (Macrolepiota procera) (protein) MSTQVSSGQTYKITNVKAGTVIRLSGEDNKSIIGYPYHSGKNQQWTFNWTGKAWTLRSASSGSYLGIEGTPADGTRLVAVNDPFEWHIWRDEANENAFRIFVPFTNYNLDLSGYGDTTPGTPVQLWWTWEGLHQTWTIDRP", "values": [{"measurement": "glycan array binding signal (z-score)", "setting": "[1]", "result": -0.021}, {"measurement": "glycan array binding signal (z-score)", "setting": "[2]", "result": 9.35}, {"measurement": "glycan array binding signal (z-score)", "setting": "[3]", "result": -0.264}, {"measurement": "glycan array binding signal (z-score)", "setting": "[4]", "result": 0.069}, {"measurement": "glycan array binding signal (z-score)", "setting": "[5]", "result": -0.201}, {"measurement": "glycan array binding signal (z-score)", "setting": "[6]", "result": 1.11}, {"measurement": "glycan array binding signal (z-score)", "setting": "[7]", "result": 0.58}, {"measurement": "glycan array binding signal (z-score)", "setting": "[8]", "result": -0.264}, {"measurement": "glycan array binding signal (z-score)", "setting": "[9]", "result": -0.361}, {"measurement": "glycan array binding signal (z-score)", "setting": "[10]", "result": -0.082}, {"measurement": "glycan array binding signal (z-score)", "setting": "[11]", "result": -0.168}, {"measurement": "glycan array binding signal (z-score)", "setting": "[12]", "result": 0.519}, {"measurement": "glycan array binding signal (z-score)", "setting": "[13]", "result": 0.292}, {"measurement": "glycan array binding signal (z-score)", "setting": "[14]", "result": -0.346}, {"measurement": "glycan array binding signal (z-score)", "setting": "[15]", "result": -0.638}, {"measurement": "glycan array binding signal (z-score)", "setting": "[16]", "result": -0.58}, {"measurement": "glycan array binding signal (z-score)", "setting": "[17]", "result": -0.574}, {"measurement": "glycan array binding signal (z-score)", "setting": "[18]", "result": -0.185}, {"measurement": "glycan array binding signal (z-score)", "setting": "[19]", "result": 0.558}, {"measurement": "glycan array binding signal (z-score)", "setting": "[20]", "result": 2.64}, {"measurement": "glycan array binding signal (z-score)", "setting": "[21]", "result": 2.97}, {"measurement": "glycan array binding signal (z-score)", "setting": "[22]", "result": -0.516}, {"measurement": "glycan array binding signal (z-score)", "setting": "[23]", "result": -0.069}, {"measurement": "glycan array binding signal (z-score)", "setting": "[24]", "result": -0.42}, {"measurement": "glycan array binding signal (z-score)", "setting": "[25]", "result": 0.163}, {"measurement": "glycan array binding signal (z-score)", "setting": "[26]", "result": 0.011}]}
